PubChem BioAssay (NCI)
About 79,000 compounds went through this panel and 15% of them were active in at least one assay; those are over-represented in the sample as a whole. Values without a mark were called inactive. Active and inactive are the calls of the source. No stated cut-off is given here; in the data, active means growth inhibition above about 70%; inactive means the rest. Where a SMILES comes first, the peptide text is derived from it. The star is where a group is joined. Cbz = O=C(OCc1ccccc1)*

Key:
[1] = NCI Yeast Anticancer Drug Screen. Data for the rad50 strain (AID 155);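 further: 0% = growth of vehicle-only cultures of the same strain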; conditions: S. cerevisiae rad50 strain growth inhibition, active compounds read high; at 50.0 µM unless noted
How it was run: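 Genetically altered yeast (DNA repair pathway); compound treatment; growth inhibition vs vehicle ctrl.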

[2] = NCI Yeast Anticancer Drug Screen. Data for the mec2-1 strain (AID 157); conditions: S. cerevisiae mec2-1 strain, active compounds read high; at 50.0 µM unless noted
How it was run: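 mec2-1 yeast strain, carrying an alteration in DNA damage repair or cell cycle control, was exposed to compounds; growth inhibition was measured relative to vehicle-treated controls.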

[3] = NCI Yeast Anticancer Drug Screen. Data for the sgs1 mgt1 strain (AID 161);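 further: 0% = growth of cultures given vehicle only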; conditions: S. cerevisiae sgs1 mgt1 strain, active compounds read high; at 50.0 µM unless noted
How it was run: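 Compounds are added to genetically altered yeast, and growth is compared with cultures given vehicle alone to give percent inhibition.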

[4] = NCI Yeast Anticancer Drug Screen. Data for the cln2 rad14 strain (AID 165);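 further: 0% = growth equal to vehicle treated cultures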; conditions: S. cerevisiae cln2 rad14 strain, active compounds read high; at 50.0 µM unless noted
How it was run: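 Yeast carrying cln2 and rad14 alterations (cell cycle control and DNA damage repair) were exposed to compounds. Growth inhibition was measured against vehicle-treated controls.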

[5] = NCI Yeast Anticancer Drug Screen. Data for the bub3 strain (AID 167); conditions: S. cerevisiae bub3 mutant strain, active compounds read high; at 50.0 µM unless noted
How it was run: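 Yeast carrying a defined mutation is treated with each compound, and growth is compared with that of vehicle-exposed cells to give inhibition.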

[6] = NCI Yeast Anticancer Drug Screen. Data for the mlh1 rad18 strain (AID 175); conditions: S. cerevisiae mlh1 rad18 strain growth inhibition, active compounds read high; at 50.0 µM unless noted
How it was run: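 Growth inhibition of the yeast strain was measured after compound exposure and expressed relative to vehicle-treated controls. The strain carries defined defects in DNA damage repair.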

Compound	growth inhibition [1]	growth inhibition [2]	growth inhibition [3]	growth inhibition [4]	growth inhibition [5]	growth inhibition [6]
O=C1c2cc(Cc3ccccc3)c(=O)c(Cc3ccccc3)cc2C(=O)c2cc(Cc3ccccc3)c(=O)c(Cc3ccccc3)cc21	23%	-11.3%	-11.3%	-26%	-6.35%	20.3%
O=C(Nc1ccc(Cl)cc1[N+](=O)[O-])Oc1ccc(C2CCCCC2)cc1	98.2% (active)	94.3% (active)	98% (active)	87% (active)	98% (active)	97.5% (active)
COC(=O)c1ccc2c(c1)CC1(C2)Cc2cc3c(cc2C1)CCC3	-19.4%	-19.9%	-17.5%	9.95%	12.8%	-12.5%
CC(C)CCCC(C)[C@H]1CCC2C3CC=C4C[C@@H](OC(=O)CC(CC(=O)[O-])C(=O)[O-])CC[C@]4(C)C3CC[C@@]21C.N.N.[Pt+4] (stereo partly specified)	26.2%	13.1%	11.7%	4.2%	12.6%	0.35%
Cc1ccc(C(=O)CC2=Nc3nnc(CCCCCCCc4nnc5n4C(=O)C(CC(=O)c4ccc(C)cc4)=N5)n3C2=O)cc1	-9.45%	22.4%	-0.1%	-22%	-5.25%	-11.1%
O=[N+]([O-])c1ccc(/C=N/Nc2nnc3c4ccccc4c4ncccc4c3n2)o1	-20.8%	-14.6%	-23.6%	-29.8%	-33.8%	16.9%
N#CC1CCC[N-]C1.N#CC1CCC[N-]C1.[Cl][Pt+2][Cl] (stereo unspecified)	50.6%	4.75%	32.4%	21.1%	4.3%	42.4%
COc1cc(CC(=O)C(=O)O)ccc1O	0.85%	-2.95%	4.35%	-14.7%	2.2%	-1.95%
COC(=O)CC(NC(=O)OCc1ccccc1)C(=O)NCC(=O)Oc1ccc([N+](=O)[O-])cc1 (stereo unspecified)	21.1%	11.8%	12.2%	12.2%	5.75%	8.5%
COc1ccc(/C=C2\N=C(N3CCCC(CO)C3)NC2=O)cc1 (stereo unspecified)	-35.1%	-2.4%	8.3%	1.9%	-3.85%	-34%
Cc1nc2c(c(=O)[nH]1)C(c1ccccc1)C(C)(C)O2 (stereo unspecified)	3.6%	-23.3%	-3.6%	-4.5%	6.15%	6.85%
Cn1c(O)c(N=NC(=O)Cc2c[nH]c3ccccc23)c2ccccc21	-6.95%	-3.75%	4.8%	-7.05%	-2.2%	-19.1%
COc1ccc(NC(=O)CC(=O)N2N=C(N3c4ccccc4Sc4ccccc43)CC2c2ccccc2)cc1 (stereo unspecified)	8.65%	-4.1%	0.8%	14.2%	4.8%	-3.6%
CCN(CC)CCNc1ccc(COC(=O)NC)c2sc3ccccc3c(=O)c12	3.9%	-2.4%	-8.3%	-12.2%	-17.4%	-58.9%
O=C(CC1=Nc2nnc(-c3nnc4n3C(=O)C(CC(=O)c3cccnc3)=N4)n2C1=O)c1cccnc1	-5%	-8.55%	-1.35%	-19.2%	-6.35%	-12.7%
COc1ccc(C2=N/C(=C\c3ccccc3)C(=O)O2)cc1	-4.05%	8.6%	28.4%	-22.4%	-4%	-0.9%
CCCCOC(=O)C(O)Cc1ccoc1 (stereo unspecified)	5.25%	-33.9%	-17.9%	12.9%	-14.4%	-14.4%
Cc1[nH]nc2c1C(=O)C=C(N(CCO)c1ccccc1)C2=O	-24.6%	5.35%	2.25%	11.2%	-11.9%	-6.55%
COc1cc(N(Cc2ccc3nc(OC)c(OC)nc3c2)Cc2ccc3nc(OC)c(OC)nc3c2)cc(OC)c1OC	-29.8%	-23.6%	-19.4%	-6.4%	-20.4%	-14.6%
CN1C2=NC(=O)NC(=O)C23OC3c2ccccc21 (stereo unspecified) (tested in a mixture with another compound)	6.35%	12%	-0.45%	14.7%	1.75%	18.9%
CN(C)C(C#CCO)c1ccccc1 (stereo unspecified)	-30.5%	-13.2%	1.45%	-3.55%	-9.7%	4.8%

Compound	growth inhibition [1]	growth inhibition [2]	growth inhibition [3]	growth inhibition [4]	growth inhibition [5]	growth inhibition [6]
CC1Cc2c(n[nH]c2CC2CC(=O)NC(=O)C2)C(C)C1 (stereo unspecified)	8.6%	-2.35%	4%	-15.7%	29.4%	17.8%
Cc1nc(N(C)C)oc(=O)c1CCc1ccccc1	-5.8%	3.8%	-0.9%	0.2%	6.9%	8.9%
O=C(O)COc1ccc(F)cc1F	-22.5%	-3.05%	1.65%	-31.4%	0.95%	-16.4%
O=C(Nc1ccccc1Cl)c1cc2cc(N=Nc3ccc(Br)cc3)ccc2oc1=O	0.55%	9.75%	-3.8%	9.6%	-7.05%	-3.5%
N.N.O=P([O-])([O-])C1(P(=O)([O-])[O-])CCCCCN1.[Pt+2]	13.6%	22.4%	-5.05%	6.25%	23.7%	11.2%
CCOC(C)(Cc1ccccc1[N+](=O)[O-])OCC	11.4%	4.3%	-4.05%	2.5%	-3.6%	18.5%
O=C(CC1SC(=Nc2ccccc2Cl)NC1=O)Nc1ccc(Cl)cc1Cl (stereo unspecified)	-9.8%	-14.8%	-15.9%	17.7%	-6.55%	9.7%
C=C(C)C(C(=O)OCC)C(=O)OCC	3.4%	-2.75%	7.4%	10.5%	-21.8%	-4.85%
CC(=O)Nc1ccc2nc(SC(C)C)sc2c1	39.4%	7.7%	31.6%	17.4%	13.1%	19.9%
CC1CN(CCO)CCN1Cc1ccccc1 (stereo unspecified)	-12.6%	-12.3%	-16.6%	-5.1%	-12.6%	-5.8%
CC(C)(C)OC(=O)c1ccccc1C(=O)c1ccccc1	-0.4%	-1.2%	-4.8%	14.3%	9.05%	-10.8%
Cc1cc(S(=O)(=O)Nc2n[nH]c(N)n2)c(S)cc1Cl	11.4%	7.45%	-6.65%	-4.6%	1.1%	12.8%
CN(CC#CC#CCN(C)c1ccccc1)c1ccccc1	-14.2%	-28.1%	-13.6%	-27%	-35.2%	-20.1%
CCOc1ccccc1N=C(NC(=O)CC)SC	39%	26.8%	-7.15%	12.1%	32.3%	52%
CC1=NC(=Cc2cc(Br)cc(Br)c2)C(=O)N1n1c(-c2ccccc2)nc2ccccc2c1=O	-13.2%	-15.8%	-1.65%	0.95%	-24.7%	2.7%
C=CCC(O)c1ccccc1OC (stereo unspecified)	9.75%	9.25%	20.8%	5.15%	-5.9%	7.95%
NC(=O)C(Cc1ccccc1)NC(=O)C(Cc1ccccc1)NC(=O)C(Cc1ccccc1)NC(=O)OCc1ccccc1 (stereo not drawn) (Cbz-Phe-Phe-Phe-NH2; configuration not given here)	25.6%	7.8%	17.6%	-12%	-5.2%	21.9%
O=S(=O)(NCCN1CCNC1=S)c1ccc(Cl)c(Cl)c1	-55.5%	-12.7%	-3.25%	-16.7%	-6.2%	-6.6%
Nc1ccccc1C1CCCCC1	32.1%	-13.6%	52%	-19.4%	3.95%	26.6%
COc1cc2c(=O)[nH]c3cc(N)ccc3c2cc1N	9.6%	7.9%	-4.2%	-7.8%	-3.95%	0.6%
